Measured values taken from PubChem BioAssay.
Activity calls are given as the source filed them.

Columns and labels:
[1] = binders of probe aFSTL3 on microarray, primary screen, stem cell growth factor project, biochemical, small-molecule microarray, fluorescence 635/667 (AID 1064); conditions: higher = more signal;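 note: measures binding of the biotinylated anti-FSTL3 antibody to printed compounds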
[2] = binders from COS7 lysate, DM2A8 probe, primary screen, torsin A project, cell lysate, small-molecule microarray, fluorescence 635/667 (AID 1065); conditions: higher = more signal, COS7 lysate expressing mutant human TOR1A
[3] = binders of probe aFGF2 on microarray, primary screen, stem cell growth factor project, biochemical, small-molecule microarray, fluorescence 635/667 (AID 1067); conditions: higher = more signal;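 note: measures binding of biotinylated aFGF2 protein to printed compounds on slides; z-score merges feature fluorescence and signal-to-noise across triplicate slides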
[4] = binders of probe aFGF10 on microarray, primary screen, stem cell growth factor project, biochemical, small-molecule microarray, fluorescence 635/667 (AID 1071); conditions: higher = more signal;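 note: score merges 667 nm spot intensity and signal to noise from triplicate slides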
[5] = biological target: Neurogenic locus notch homolog protein 2 (Homo sapiens) (UniProt Q04721); test: Notch2 binders on small-molecule microarrays, primary screen, biochemical, small-molecule microarray, 635 nm fluorescence, stem cell growth factors (AID 1073); conditions: Notch2 binding, higher = more signal
Chain of Neurogenic locus notch homolog protein 2 (Homo sapiens) (Q04721 whole entry, looked up, canonical isoform): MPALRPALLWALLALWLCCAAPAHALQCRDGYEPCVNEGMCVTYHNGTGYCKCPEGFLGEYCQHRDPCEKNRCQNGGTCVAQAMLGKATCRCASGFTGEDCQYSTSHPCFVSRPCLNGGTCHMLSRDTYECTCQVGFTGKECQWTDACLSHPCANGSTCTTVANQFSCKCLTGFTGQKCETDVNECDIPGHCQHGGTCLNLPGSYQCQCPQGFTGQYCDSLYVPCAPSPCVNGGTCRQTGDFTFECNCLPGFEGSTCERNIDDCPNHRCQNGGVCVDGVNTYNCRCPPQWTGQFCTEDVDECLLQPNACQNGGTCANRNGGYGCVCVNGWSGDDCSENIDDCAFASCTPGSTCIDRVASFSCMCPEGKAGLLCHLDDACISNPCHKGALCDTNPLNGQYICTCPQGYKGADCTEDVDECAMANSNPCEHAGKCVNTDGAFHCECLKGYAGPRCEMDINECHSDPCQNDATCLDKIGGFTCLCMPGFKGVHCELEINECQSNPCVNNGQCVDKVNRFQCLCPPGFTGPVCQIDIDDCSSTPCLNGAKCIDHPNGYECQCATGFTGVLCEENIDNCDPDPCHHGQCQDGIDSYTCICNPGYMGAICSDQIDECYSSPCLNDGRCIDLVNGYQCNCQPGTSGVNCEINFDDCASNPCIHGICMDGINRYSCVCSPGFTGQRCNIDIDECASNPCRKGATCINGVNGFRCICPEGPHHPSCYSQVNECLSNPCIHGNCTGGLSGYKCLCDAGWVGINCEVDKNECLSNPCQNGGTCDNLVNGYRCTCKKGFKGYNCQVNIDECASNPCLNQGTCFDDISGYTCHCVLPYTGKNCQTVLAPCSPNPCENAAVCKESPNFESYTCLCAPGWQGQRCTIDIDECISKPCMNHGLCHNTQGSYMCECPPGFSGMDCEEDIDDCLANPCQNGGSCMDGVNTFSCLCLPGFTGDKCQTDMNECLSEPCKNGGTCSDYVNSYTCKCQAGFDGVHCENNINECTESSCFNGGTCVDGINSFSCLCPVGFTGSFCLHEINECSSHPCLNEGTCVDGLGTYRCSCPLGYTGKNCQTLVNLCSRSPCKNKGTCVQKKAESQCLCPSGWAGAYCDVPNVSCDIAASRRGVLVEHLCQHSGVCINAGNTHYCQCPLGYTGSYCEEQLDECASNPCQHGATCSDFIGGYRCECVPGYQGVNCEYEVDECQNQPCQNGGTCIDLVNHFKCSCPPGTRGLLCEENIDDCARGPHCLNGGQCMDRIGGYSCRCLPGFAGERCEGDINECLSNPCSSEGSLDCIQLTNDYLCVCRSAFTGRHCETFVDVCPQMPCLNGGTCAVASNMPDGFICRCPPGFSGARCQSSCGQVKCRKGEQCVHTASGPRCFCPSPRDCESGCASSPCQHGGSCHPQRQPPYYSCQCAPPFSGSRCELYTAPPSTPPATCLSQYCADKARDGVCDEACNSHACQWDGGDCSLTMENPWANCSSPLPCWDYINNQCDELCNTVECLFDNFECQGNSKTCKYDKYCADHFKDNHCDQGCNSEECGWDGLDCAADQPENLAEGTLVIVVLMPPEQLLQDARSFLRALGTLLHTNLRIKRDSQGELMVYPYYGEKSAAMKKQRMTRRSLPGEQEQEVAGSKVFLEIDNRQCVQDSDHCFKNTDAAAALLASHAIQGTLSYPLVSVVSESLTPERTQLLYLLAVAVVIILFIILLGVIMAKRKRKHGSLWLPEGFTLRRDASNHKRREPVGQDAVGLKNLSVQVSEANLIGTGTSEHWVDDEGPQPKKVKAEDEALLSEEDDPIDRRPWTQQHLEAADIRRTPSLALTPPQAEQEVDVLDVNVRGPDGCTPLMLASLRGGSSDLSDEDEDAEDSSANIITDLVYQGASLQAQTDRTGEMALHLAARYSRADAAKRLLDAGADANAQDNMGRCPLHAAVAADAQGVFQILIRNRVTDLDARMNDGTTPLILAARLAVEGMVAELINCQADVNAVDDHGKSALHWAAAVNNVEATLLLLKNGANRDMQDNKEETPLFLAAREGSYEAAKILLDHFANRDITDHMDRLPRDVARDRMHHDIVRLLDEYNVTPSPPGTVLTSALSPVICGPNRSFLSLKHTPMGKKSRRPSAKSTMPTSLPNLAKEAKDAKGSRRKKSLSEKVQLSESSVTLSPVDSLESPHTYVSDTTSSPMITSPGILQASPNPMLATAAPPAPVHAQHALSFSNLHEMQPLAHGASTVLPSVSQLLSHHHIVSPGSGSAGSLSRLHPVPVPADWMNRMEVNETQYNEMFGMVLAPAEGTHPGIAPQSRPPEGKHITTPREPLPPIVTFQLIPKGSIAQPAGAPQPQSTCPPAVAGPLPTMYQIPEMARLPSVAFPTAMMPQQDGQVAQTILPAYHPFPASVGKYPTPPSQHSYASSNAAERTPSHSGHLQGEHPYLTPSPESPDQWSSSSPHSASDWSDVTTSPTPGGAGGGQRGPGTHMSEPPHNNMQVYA

[6] = biological target: Pro-neuregulin-1, membrane-bound isoform (Homo sapiens) (UniProt Q02297); test: NRG1 binders on small-molecule microarrays, primary screen, psychiatric disease protein project, biochemical, small-molecule microarray, fluorescence 635/667 (AID 1075); conditions: NRG1 binding, 635 nm fluorescence, higher = more signal;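 note: score combines 667 nm spot fluorescence with signal to noise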
Chain of Pro-neuregulin-1, membrane-bound isoform (Homo sapiens) (Q02297 whole entry, looked up, the tested form may be a part, canonical isoform): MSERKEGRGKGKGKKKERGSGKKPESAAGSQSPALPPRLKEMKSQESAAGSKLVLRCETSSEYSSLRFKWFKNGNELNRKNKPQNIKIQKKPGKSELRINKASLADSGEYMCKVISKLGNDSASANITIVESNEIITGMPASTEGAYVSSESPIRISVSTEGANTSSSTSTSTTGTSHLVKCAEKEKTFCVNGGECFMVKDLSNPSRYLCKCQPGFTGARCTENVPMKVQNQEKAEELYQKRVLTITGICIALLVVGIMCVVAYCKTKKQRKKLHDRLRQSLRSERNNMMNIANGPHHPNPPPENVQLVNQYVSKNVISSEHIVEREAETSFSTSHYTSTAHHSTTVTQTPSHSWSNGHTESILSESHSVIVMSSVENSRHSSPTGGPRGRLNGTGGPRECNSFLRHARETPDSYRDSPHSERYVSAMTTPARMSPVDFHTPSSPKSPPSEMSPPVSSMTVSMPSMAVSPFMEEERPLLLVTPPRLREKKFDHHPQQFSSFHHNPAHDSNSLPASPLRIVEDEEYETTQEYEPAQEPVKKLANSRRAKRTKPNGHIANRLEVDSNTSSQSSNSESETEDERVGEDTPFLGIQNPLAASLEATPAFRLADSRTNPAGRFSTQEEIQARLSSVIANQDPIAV

[7] = test system: Neuregulin-1 EGF-like domain; test: binders of neuregulin-1 EGF-like domain, primary screen, biochemical, small-molecule microarray, 635 nm fluorescence (AID 1081); conditions: small-molecule microarray binding, higher = more signal;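 note: binding of the protein to compounds printed on small-molecule microarray slides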
[8] = FRG1 promoter luciferase signal modulators, primary screen, FRG1 inhibition for FSHD, cell-based, C2C12 myotubes, firefly/Renilla luciferase, luminescence (AID 1084); conditions: higher = more signal, called active from +8 up or from −8 down
[9] = binders of probe aFST on microarray, primary screen, stem cell growth factor project, biochemical, small-molecule microarray, fluorescence 635/667 (AID 1086); conditions: higher = more signal;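 note: score merges 667 nm fluorescence with signal-to-noise of each printed compound spot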
[10] = binders of probe aHhip on microarray, primary screen, stem cell growth factor project, biochemical, small-molecule microarray, fluorescence 635/667 (AID 1087); conditions: higher = more signal;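 note: score merges spot fluorescence at 667nm with spot signal to noise ratio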

[N-]=[N+]=NCc1ccccc1[C@H]1OC(c2ccc(OCCCO)cc2)=N[C@@]1(Cc1ccccc1N=[N+]=[N-])C(=O)NCc1ccccc1
composite z-score [1]: 0.817
composite z-score [2]: 0.155
composite z-score [3]: 0.0308
composite z-score [4]: 0.622
composite z-score [5]: 1.28
composite z-score [6]: 0.408
composite z-score [7]: 0.807
z-score [8]: -1.35 (inactive)
composite z-score [9]: 0.939
composite z-score [10]: 0.0595

CO[C@H]1COC(=O)[C@@H](OCc2ccccc2)C=C[C@H](C)[C@@H](OC)COC(=O)[C@H](OCc2ccccc2)C=C[C@@H]1C
composite z-score [1]: -0.617
composite z-score [2]: -0.144
composite z-score [3]: -0.136
composite z-score [4]: -0.205
composite z-score [5]: -0.893
composite z-score [6]: -0.93
composite z-score [7]: -0.669
z-score [8]: -0.23 (inactive)
composite z-score [9]: -0.0171
composite z-score [10]: -0.353

COc1ccc([C@H]2C[C@H]3C(Br)=C[C@]2(OC)C(=O)[C@]32CO2)cc1
composite z-score [1]: -0.207
composite z-score [2]: -0.187
composite z-score [3]: -0.0563
composite z-score [4]: 1.02
composite z-score [5]: -0.203
composite z-score [6]: -0.228
composite z-score [7]: -0.0338
z-score [8]: 0.926 (inactive)
composite z-score [9]: 0.198
composite z-score [10]: 0.0722

CO[C@H]1COC(=O)[C@H](Cc2ccccc2)NC(=O)CC=C[C@@H](C)[C@H](OC)COC(=O)CC=C[C@@H]1C
composite z-score [1]: -0.453
composite z-score [2]: 0.421
composite z-score [3]: -0.0643
composite z-score [4]: 0.324
composite z-score [5]: -0.156
composite z-score [6]: 0.131
composite z-score [7]: 0.316
z-score [8]: -0.244 (inactive)
composite z-score [9]: 0.244
composite z-score [10]: -0.504

Cc1cc(C)c(C(O)C2C=CC3C(=O)N(C)C(=O)C3N2N2CCCCC2)c(C)c1 (stereo not given)
composite z-score [1]: 0.0308
composite z-score [2]: 0.563
composite z-score [3]: 0.205
composite z-score [4]: 1.02
composite z-score [5]: 1.69
composite z-score [6]: 0.918
composite z-score [7]: 1.3
z-score [8]: 0.251 (inactive)
composite z-score [9]: 1.27
composite z-score [10]: -0.206

COc1ccc([Si](C)(C)[C@H]2[C@H](CC(=O)N3Cc4ccccc4C[C@H]3CO)O[C@@]3(C(=O)N(Cc4cccc(N5CCOC5=O)c4)c4ccccc43)[C@@H]2C)cc1
composite z-score [1]: 0.0766
composite z-score [2]: 0.882
composite z-score [3]: -0.128
composite z-score [4]: 0.157
composite z-score [5]: 0.123
composite z-score [6]: 0.676
composite z-score [7]: 0.95
z-score [8]: -2.72 (inactive)
composite z-score [9]: 0.158
composite z-score [10]: -0.264

Cc1ccc(N2C(=O)c3ccccc3[C@](C)(C(=O)NCC(C)C)[C@@H]2c2ccc(CO)cc2)nc1
composite z-score [1]: 0.572
composite z-score [2]: -0.48
composite z-score [3]: 0.0988
composite z-score [4]: -0.662
composite z-score [5]: -1.02
composite z-score [6]: -1.05
composite z-score [7]: 1.4
z-score [8]: 0.613 (inactive)
composite z-score [9]: -0.542
composite z-score [10]: 0.74

COC(=O)[C@@]1(Cc2ccc(OC)cc2)[C@H]2c3cc(C(=O)N(C)C)n(Cc4ccc(C)c(F)c4F)c3C[C@H]2CN1C(=O)c1ccccc1
composite z-score [1]: 0.372
composite z-score [2]: 0.251
composite z-score [3]: 0.162
composite z-score [4]: 0.315
composite z-score [5]: 0.498
composite z-score [6]: 0.57
composite z-score [7]: 0.964
z-score [8]: 0.803 (inactive)
composite z-score [9]: 0.588
composite z-score [10]: 0.21

CCOC(=O)C[C@H]1[C@H](OC(=O)c2cc3ccccc3oc2=O)[C@@H](NC(=O)c2ccc3ccccc3c2)c2cc(OCCCO)ccc2N1C(=O)c1ccc2ccccc2n1
composite z-score [1]: -0.522
composite z-score [2]: 0.128
composite z-score [3]: -0.0336
composite z-score [4]: 1.11
composite z-score [5]: 1.09
composite z-score [6]: 0.384
composite z-score [7]: 1.03
z-score [8]: -0.881 (inactive)
composite z-score [9]: 0.518
composite z-score [10]: -0.0994

COC(=O)[C@@]1(Cc2ccccc2CN=[N+]=[N-])N=C(c2ccc(OCCCO)cc2)O[C@H]1c1ccccc1N=[N+]=[N-]
composite z-score [1]: 0.127
composite z-score [2]: -0.523
composite z-score [3]: -0.0004
composite z-score [4]: -0.259
composite z-score [5]: 0.167
composite z-score [6]: 1.09
composite z-score [7]: 1.13
z-score [8]: 1.17 (inactive)
composite z-score [9]: 0.19
composite z-score [10]: 0.0826

C=CCN1C(=O)[C@@]2(Cc3ccccc3)N=C(c3ccc(OCCCO)cc3)O[C@H]2c2ccccc21
composite z-score [1]: 1.02
composite z-score [2]: 0.22
composite z-score [3]: 0.0714
composite z-score [4]: 0.0096
composite z-score [5]: 0.895
composite z-score [6]: 0.14
composite z-score [7]: 1.14
z-score [8]: -2.86 (inactive)
composite z-score [9]: 0.691
composite z-score [10]: -0.132
